From PubChem BioAssay (NCI) come the findings set out here.

Among the test systems are HCT-15 colon; HT29 colon; SNB-75 CNS; U251 CNS; PC-3 prostate; SK-MEL-5 melanoma; UACC-62 melanoma; LOX IMVI melanoma; SK-MEL-28 melanoma; SK-MEL-2 melanoma; EKVX NSCLC; SN12C renal; UO-31 renal; TK-10 renal; ACHN renal; CAKI-1 renal; A498 renal; CCRF-CEM leukemia; MOLT-4 leukemia.
Test in all cases: NCI-60 one-dose screen, 48 h (100 = growth as untreated, 0 = no growth, -100 = all killed)
Common to all, as to conditions: 10 µM unless noted

Compounds without any hit were thinned out: in the full panel of roughly 83,000, 20% have a hit.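 Treatment: one concentration, 48 hours, 96-well format. Scoring: percent growth, with anything below 10 considered active.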 A number with no mark means an inactive call. Calls of active or inactive are those of the source.

On to `COCCn1cc(-c2nc(-c3cc4cccnc4n3CCOC)cs2)c2cc(OC)ccc21`, for which the growth in the assay on HCT-15 colon was 17%; in the assay with HT29 colon it was 21.9%; in the assay on SNB-75 CNS, 62.6%; in the assay on U251 CNS, 69.8%; in the assay on PC-3 prostate, 29.3%; in the assay with SK-MEL-5 melanoma it was 36.7%. Also, the growth with UACC-62 melanoma is 80.7%; in the assay with LOX IMVI melanoma, 15.4%; in the assay with SK-MEL-28 melanoma, 87.2%; with SK-MEL-2 melanoma, 71.6%; with EKVX NSCLC, 26%; in the assay on SN12C renal, 78.8%. Further, the growth is 61.9% in the assay with UO-31 renal; 14% in the assay with TK-10 renal; 68.3% in the assay on ACHN renal; 70.4% in the assay on CAKI-1 renal; 66.8% in the assay with A498 renal; 35.2% with CCRF-CEM leukemia. Further, the growth in the assay on MOLT-4 leukemia is 58.4%.

`C=CCn1c(SCC(=O)Nc2ccc(C(=O)/C=C/c3cc4cc(OC)ccc4nc3Cl)cc2)nnc1-c1ccc(Br)cc1`: the growth in the assay with HCT-15 colon is 84.2%; with HT29 colon, 73.8%; with SNB-75 CNS, 74.8%; in the assay on U251 CNS it was 82.5%; with PC-3 prostate it was 68.2%; in the assay on SK-MEL-5 melanoma it was 82.9%. For the same molecule, the growth was 72.9% in the assay with UACC-62 melanoma; 82.6% in the assay with LOX IMVI melanoma; 99.9% in the assay with SK-MEL-28 melanoma; 79.2% in the assay on SK-MEL-2 melanoma; 87.4% in the assay with EKVX NSCLC; 81.5% in the assay with SN12C renal. The growth in the assay on UO-31 renal was 65.3%; with TK-10 renal, 93.5%; with ACHN renal, 92.1%; in the assay on CAKI-1 renal it was 76.1%; in the assay on A498 renal it was 89.5%; in the assay with CCRF-CEM leukemia, 58.5%. The growth with MOLT-4 leukemia was 68.5%.

Take `COC(=O)CNC(=O)[C@H](Cc1ccccc1)NCc1ccncc1`: the growth is 101% in the assay on HCT-15 colon; 86.6% in the assay with HT29 colon; 92.4% with SNB-75 CNS; 92.3% in the assay with U251 CNS; 87.2% in the assay with PC-3 prostate; 101% in the assay with SK-MEL-5 melanoma. Moreover, the growth was 99.3% in the assay with UACC-62 melanoma; 103% in the assay with LOX IMVI melanoma; 114% in the assay with SK-MEL-28 melanoma; 95.3% in the assay on SK-MEL-2 melanoma; 99.5% in the assay with EKVX NSCLC; 99.3% with SN12C renal. Also, the growth was 91.2% with UO-31 renal; 88.5% in the assay with TK-10 renal; 107% with ACHN renal; 99.1% with CAKI-1 renal; 88.3% in the assay on A498 renal; 86% in the assay with CCRF-CEM leukemia. For the same molecule, in the assay on MOLT-4 leukemia, the growth was 105%.

`COc1ccc(/C=C2\COc3ccc(O)cc3C2=O)c(OC)c1OC`: the growth in the assay on HCT-15 colon is 48.8%; with HT29 colon it was 68.5%; in the assay with SNB-75 CNS, 83%; in the assay with U251 CNS, 60.8%; in the assay with PC-3 prostate it was 77.1%; with SK-MEL-5 melanoma it was 89.9%. For the same molecule, the growth in the assay on UACC-62 melanoma was 78.7%; in the assay with LOX IMVI melanoma, 44.3%; in the assay on SK-MEL-28 melanoma, 99.2%; in the assay on SK-MEL-2 melanoma it was 102%; in the assay with EKVX NSCLC, 93.9%; with SN12C renal, 66.3%. Besides, the growth in the assay on UO-31 renal is 71.5%; with TK-10 renal, 109%; in the assay with ACHN renal, 80.1%; in the assay on CAKI-1 renal, 68.2%; in the assay with A498 renal, 113%; with CCRF-CEM leukemia, 8.08% (active). In the assay with MOLT-4 leukemia, the growth is 73.2%.

For `Cc1ccc(Cc2cnc(NC(=O)c3cc(Br)cs3)s2)cc1`, the growth in the assay with HCT-15 colon is 24.4%; in the assay on HT29 colon it was 16.3%; in the assay on SNB-75 CNS it was 64.5%; in the assay with U251 CNS, 46.9%; in the assay with PC-3 prostate, 46.4%; in the assay on SK-MEL-5 melanoma, 46%. In addition, the growth in the assay with UACC-62 melanoma is 44.7%; in the assay on LOX IMVI melanoma, 54.6%; with SK-MEL-28 melanoma, 61.7%; with SK-MEL-2 melanoma, 26.9%; in the assay with EKVX NSCLC, 78.3%; in the assay on SN12C renal, 68.7%. Moreover, the growth with UO-31 renal is 71.7%; in the assay with TK-10 renal it was 78.1%; with ACHN renal, 81.9%; in the assay on CAKI-1 renal, 53.9%; in the assay with A498 renal it was 55.1%; in the assay on CCRF-CEM leukemia it was 31.8%. Also, the growth in the assay on MOLT-4 leukemia was 36.1%.

For `OB(O)c1cccc(-c2nc3ccc4[nH]ncc4c3c3c2CCCC3)c1`, the growth in the assay with HCT-15 colon is 37.6%; with HT29 colon, 48.1%; in the assay with SNB-75 CNS, -30.6% (active); in the assay with U251 CNS it was 56.7%; in the assay on PC-3 prostate, 53.9%; in the assay with SK-MEL-5 melanoma, 68.1%. Also, the growth is 35.5% with UACC-62 melanoma; 35.6% in the assay with LOX IMVI melanoma; 91.9% with SK-MEL-28 melanoma; 81.1% in the assay on SK-MEL-2 melanoma; 65.6% with EKVX NSCLC; 48.8% with SN12C renal. For the same molecule, the growth in the assay with UO-31 renal is 35.1%; in the assay on TK-10 renal, 29.3%; in the assay on ACHN renal it was 38%; in the assay on CAKI-1 renal it was -11.5% (active); in the assay with A498 renal it was 15.2%; in the assay with CCRF-CEM leukemia, 32.2%. Also, the growth in the assay with MOLT-4 leukemia was 28.7%.

As to `CCc1nc2c(=O)[nH]cnc2o1`, the growth with HCT-15 colon is 110%; in the assay on HT29 colon, 108%; in the assay on SNB-75 CNS, 82.5%; with U251 CNS, 99%; in the assay with PC-3 prostate, 99.4%; in the assay with SK-MEL-5 melanoma, 103%. The growth in the assay on UACC-62 melanoma was 108%; in the assay with LOX IMVI melanoma, 94.2%; in the assay on SK-MEL-28 melanoma it was 106%; in the assay on SK-MEL-2 melanoma, 113%; in the assay with EKVX NSCLC, 104%; in the assay with SN12C renal it was 109%. For the same molecule, the growth was 108% in the assay on TK-10 renal; 105% in the assay with ACHN renal; 100% in the assay with CAKI-1 renal; 102% in the assay with A498 renal; 108% in the assay with CCRF-CEM leukemia; 108% with MOLT-4 leukemia.

With `S=C(Nc1ccc(-c2nc(N3CCOCC3)c3cccn3n2)cc1)Nc1cccnc1`, the growth in the assay with HCT-15 colon is 18.4%; in the assay on HT29 colon, 22.8%; with SNB-75 CNS, 36.5%; with U251 CNS it was 31.7%; in the assay with PC-3 prostate, 16.4%; in the assay on SK-MEL-5 melanoma it was 58.2%. The growth was 25.4% with UACC-62 melanoma; 30.8% with LOX IMVI melanoma; 45.9% with SK-MEL-28 melanoma; 43.5% in the assay on SK-MEL-2 melanoma; 46.7% in the assay with EKVX NSCLC; 28.8% in the assay with SN12C renal. Moreover, the growth in the assay on UO-31 renal was 15.1%; with TK-10 renal, 21.4%; with ACHN renal it was 37.3%; in the assay on CAKI-1 renal it was 60.6%; in the assay on A498 renal, -13.3% (active); in the assay with CCRF-CEM leukemia, 22.1%. For the same molecule, the growth in the assay with MOLT-4 leukemia is 36.8%.
